Columns and labels:
Assay in all cases: log2 ratio of Biotin-Ahx-Ub-VS probe labelling (fragment/DMSO); higher = less target engagement (more negative = stronger competition), active = hit call of the paper (q ≤ 0.05, log2 ratio ≤ -1)
Conditions in all cases: compound concentration: 200 uM; treatment time: 3 h
USP19 = molecular target: T1, USP19 (UniProt O94966)
T1 sequence (whole entry): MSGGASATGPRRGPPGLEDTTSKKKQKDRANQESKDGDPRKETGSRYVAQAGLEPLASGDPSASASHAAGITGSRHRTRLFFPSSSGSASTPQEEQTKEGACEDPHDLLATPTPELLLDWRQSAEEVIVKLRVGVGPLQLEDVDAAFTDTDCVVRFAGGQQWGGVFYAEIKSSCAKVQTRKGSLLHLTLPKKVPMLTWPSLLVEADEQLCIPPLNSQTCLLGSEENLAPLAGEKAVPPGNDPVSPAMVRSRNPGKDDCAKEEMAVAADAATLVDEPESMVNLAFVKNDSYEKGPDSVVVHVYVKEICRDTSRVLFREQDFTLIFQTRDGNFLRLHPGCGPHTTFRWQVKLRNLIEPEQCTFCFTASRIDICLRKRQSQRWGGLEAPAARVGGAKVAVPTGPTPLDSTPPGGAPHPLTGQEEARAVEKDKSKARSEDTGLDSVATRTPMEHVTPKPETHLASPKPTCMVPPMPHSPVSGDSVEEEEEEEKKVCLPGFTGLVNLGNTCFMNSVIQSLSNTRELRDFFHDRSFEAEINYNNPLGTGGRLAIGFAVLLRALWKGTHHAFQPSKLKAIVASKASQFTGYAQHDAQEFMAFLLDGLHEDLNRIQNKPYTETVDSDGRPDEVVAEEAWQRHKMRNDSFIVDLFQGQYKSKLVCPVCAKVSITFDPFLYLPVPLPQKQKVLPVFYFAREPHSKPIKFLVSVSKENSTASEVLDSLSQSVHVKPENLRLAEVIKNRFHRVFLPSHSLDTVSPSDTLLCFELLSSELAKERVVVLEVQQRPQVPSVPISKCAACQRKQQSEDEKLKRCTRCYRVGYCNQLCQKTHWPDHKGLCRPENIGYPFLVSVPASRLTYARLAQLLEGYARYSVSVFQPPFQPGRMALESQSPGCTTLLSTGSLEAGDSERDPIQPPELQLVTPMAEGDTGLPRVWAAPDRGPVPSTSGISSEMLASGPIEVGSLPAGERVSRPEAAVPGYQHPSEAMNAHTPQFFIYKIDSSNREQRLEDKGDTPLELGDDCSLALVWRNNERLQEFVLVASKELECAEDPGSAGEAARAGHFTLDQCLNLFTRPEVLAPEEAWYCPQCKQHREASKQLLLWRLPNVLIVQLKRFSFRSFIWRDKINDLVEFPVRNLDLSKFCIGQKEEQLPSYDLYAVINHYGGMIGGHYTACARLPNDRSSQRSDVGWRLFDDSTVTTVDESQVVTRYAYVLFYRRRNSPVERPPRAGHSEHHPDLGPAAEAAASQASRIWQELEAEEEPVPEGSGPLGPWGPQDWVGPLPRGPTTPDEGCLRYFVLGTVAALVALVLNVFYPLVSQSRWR
In short: (§1)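 Average log2 ratios of fragment over vehicle were obtained by unpaired t-test from global-median-normalised Spectronaut label-free quantities. Proteins with ≥2 unique peptides were included. HEK293T lysate (495 µg per sample) was treated in triplicate with fragment at 200 µM or vehicle for 3 h, then with Biotin-Ahx-Ub-VS at 0.5 µM final for 1 h, and labelled DUBs were NeutrAvidin-enriched and run by diaPASEF LC-MS/MS.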

USP22 = molecular target: T2, USP22 (UniProt Q9UPT9)
T2 sequence (whole entry): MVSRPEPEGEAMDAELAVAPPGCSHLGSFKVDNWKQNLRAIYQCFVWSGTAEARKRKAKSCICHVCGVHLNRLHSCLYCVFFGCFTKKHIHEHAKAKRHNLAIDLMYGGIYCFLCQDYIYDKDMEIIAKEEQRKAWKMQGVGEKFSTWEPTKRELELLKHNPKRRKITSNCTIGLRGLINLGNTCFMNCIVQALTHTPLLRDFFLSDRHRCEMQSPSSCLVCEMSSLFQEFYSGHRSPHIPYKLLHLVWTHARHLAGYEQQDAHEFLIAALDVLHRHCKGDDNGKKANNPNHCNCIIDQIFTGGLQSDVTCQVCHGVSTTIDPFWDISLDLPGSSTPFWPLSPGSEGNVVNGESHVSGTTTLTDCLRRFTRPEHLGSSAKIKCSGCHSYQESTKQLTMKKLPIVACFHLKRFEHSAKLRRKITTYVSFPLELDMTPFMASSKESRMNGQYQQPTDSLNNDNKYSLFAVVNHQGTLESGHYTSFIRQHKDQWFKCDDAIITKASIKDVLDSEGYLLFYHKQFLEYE
In short: as §1

USP24 = USP24 (UniProt Q9UPU5)
Sequence of USP24 (Q9UPU5 whole entry): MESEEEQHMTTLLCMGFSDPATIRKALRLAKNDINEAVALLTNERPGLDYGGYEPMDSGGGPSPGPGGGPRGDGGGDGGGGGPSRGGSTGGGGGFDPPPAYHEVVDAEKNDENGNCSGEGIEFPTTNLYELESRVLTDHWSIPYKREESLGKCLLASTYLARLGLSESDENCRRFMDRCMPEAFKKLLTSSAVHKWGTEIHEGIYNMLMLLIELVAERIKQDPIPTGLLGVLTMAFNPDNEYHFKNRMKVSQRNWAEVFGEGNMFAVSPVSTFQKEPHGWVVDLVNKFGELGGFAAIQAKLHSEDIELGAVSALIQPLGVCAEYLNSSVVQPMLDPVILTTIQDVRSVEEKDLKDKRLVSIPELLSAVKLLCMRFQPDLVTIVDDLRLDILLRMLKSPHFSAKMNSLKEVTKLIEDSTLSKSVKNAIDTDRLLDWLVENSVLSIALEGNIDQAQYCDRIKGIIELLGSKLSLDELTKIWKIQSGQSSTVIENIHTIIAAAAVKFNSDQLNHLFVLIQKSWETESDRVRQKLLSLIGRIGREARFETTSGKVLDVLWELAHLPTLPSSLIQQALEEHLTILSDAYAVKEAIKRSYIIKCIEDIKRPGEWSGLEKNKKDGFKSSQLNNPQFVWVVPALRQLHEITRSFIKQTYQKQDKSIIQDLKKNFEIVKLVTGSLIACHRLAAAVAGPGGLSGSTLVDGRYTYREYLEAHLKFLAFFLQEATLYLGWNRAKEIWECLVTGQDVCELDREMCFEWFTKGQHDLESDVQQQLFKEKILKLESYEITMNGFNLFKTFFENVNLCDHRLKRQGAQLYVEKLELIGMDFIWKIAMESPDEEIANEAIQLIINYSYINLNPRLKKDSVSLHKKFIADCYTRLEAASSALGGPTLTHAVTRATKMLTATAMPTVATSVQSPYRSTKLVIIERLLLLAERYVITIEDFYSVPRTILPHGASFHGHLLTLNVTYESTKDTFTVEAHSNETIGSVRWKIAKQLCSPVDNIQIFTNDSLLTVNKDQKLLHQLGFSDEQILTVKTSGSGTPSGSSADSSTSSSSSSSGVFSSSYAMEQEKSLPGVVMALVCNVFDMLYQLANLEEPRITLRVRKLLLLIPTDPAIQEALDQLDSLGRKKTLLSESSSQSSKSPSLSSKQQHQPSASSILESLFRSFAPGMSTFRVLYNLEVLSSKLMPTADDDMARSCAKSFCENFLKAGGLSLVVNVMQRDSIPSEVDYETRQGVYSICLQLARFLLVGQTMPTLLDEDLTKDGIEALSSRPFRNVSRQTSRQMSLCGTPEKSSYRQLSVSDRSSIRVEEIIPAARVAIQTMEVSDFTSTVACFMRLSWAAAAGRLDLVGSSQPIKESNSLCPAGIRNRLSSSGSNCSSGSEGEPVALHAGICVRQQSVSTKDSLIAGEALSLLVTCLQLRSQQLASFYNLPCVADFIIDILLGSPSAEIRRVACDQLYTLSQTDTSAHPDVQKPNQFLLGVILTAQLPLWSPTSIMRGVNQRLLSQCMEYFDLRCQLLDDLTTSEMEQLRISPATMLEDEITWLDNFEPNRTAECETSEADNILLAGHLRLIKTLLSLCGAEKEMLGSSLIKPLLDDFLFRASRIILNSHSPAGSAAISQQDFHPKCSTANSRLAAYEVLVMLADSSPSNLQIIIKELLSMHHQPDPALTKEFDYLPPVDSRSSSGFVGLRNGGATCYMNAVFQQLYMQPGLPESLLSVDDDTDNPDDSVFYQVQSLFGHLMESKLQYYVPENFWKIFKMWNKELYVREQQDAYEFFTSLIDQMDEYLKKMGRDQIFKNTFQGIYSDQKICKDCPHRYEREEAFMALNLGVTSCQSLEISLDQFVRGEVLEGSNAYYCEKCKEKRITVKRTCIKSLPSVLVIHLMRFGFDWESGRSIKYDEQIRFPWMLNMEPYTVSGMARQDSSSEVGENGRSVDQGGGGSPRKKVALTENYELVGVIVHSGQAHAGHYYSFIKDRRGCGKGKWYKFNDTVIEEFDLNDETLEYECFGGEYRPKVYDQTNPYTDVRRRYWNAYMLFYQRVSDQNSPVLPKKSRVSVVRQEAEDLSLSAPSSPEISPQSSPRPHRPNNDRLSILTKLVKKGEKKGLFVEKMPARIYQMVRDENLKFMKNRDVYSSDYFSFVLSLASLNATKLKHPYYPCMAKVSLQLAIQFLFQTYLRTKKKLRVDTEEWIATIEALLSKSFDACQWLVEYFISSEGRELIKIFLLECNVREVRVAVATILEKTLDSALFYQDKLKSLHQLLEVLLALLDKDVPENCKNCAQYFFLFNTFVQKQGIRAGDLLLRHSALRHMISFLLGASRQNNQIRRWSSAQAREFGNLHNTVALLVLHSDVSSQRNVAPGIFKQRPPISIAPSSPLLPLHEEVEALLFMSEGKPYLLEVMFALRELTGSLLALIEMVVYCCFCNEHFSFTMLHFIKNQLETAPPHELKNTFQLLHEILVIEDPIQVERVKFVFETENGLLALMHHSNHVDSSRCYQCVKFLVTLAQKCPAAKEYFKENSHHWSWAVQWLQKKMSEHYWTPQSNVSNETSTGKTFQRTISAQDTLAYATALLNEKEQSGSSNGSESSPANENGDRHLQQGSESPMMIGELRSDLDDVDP
In short: as §1

USP25 = molecular target: T3, USP25 (UniProt Q9UHP3)
T3 sequence (whole entry): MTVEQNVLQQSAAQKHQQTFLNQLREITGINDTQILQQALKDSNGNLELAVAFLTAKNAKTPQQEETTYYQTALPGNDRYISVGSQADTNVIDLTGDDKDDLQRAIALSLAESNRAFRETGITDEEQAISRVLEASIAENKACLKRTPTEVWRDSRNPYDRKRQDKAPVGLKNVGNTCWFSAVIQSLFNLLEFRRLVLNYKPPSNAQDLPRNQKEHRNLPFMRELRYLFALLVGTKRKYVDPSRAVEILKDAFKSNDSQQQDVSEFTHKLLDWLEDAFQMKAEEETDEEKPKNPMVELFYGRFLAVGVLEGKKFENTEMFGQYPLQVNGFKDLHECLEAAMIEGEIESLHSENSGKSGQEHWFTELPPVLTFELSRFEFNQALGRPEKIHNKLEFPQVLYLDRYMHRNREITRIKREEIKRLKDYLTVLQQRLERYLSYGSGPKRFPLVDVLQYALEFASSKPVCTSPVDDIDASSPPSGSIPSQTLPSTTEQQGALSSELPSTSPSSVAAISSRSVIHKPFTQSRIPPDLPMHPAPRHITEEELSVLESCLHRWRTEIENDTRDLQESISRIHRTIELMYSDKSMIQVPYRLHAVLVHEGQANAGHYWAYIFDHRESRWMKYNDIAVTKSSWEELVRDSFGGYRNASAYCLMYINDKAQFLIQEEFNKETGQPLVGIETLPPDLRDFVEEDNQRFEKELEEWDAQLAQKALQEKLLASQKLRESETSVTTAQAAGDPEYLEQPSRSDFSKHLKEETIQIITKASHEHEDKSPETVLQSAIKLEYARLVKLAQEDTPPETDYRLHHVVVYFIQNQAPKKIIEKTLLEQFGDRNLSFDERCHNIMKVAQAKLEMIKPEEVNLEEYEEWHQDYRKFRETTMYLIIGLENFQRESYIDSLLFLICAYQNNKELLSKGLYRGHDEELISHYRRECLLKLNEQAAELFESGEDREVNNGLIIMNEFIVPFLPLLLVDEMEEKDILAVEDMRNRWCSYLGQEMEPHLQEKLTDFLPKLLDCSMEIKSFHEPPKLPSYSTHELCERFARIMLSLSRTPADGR
In short: as §1

USP28 = molecular target: T4, USP28 (UniProt Q96RU2)
T4 sequence (whole entry): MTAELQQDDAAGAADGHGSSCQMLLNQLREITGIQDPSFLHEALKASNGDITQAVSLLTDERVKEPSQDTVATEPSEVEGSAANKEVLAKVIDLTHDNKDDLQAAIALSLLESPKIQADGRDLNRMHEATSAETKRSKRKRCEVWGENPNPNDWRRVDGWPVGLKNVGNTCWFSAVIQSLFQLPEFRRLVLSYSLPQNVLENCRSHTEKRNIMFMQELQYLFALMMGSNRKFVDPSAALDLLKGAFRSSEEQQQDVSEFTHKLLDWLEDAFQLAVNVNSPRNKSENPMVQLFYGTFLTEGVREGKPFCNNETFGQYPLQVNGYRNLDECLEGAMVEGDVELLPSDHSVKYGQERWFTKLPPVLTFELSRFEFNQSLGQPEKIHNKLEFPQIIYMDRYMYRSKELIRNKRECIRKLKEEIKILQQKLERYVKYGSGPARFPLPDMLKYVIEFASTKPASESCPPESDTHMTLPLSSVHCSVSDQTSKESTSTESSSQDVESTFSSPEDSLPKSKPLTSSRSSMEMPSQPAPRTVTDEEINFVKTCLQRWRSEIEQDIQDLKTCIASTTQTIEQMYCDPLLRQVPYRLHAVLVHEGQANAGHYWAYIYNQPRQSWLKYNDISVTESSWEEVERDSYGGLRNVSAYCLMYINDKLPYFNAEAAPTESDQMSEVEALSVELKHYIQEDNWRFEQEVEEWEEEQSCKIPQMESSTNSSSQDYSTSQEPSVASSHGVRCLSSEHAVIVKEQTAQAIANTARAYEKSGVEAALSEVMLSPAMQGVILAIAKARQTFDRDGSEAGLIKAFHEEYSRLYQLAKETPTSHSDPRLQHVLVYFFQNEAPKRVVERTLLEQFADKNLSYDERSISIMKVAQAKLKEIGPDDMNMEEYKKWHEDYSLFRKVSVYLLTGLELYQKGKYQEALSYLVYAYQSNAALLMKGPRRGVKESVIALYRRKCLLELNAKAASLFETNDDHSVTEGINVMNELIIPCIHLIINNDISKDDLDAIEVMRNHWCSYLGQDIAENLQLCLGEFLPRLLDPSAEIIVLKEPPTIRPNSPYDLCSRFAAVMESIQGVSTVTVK
In short: as §1

Measured: log2 ratio of Biotin-Ahx-Ub-VS probe labelling

Cc1ccc(CNC(=O)CCl)nc1C.Cl
inactive: USP19 -0.0635 | USP22 0.00229 | USP24 -0.467 | USP25 -0.436 | USP28 -0.456

Source: the supplement of paper PMC11732987, “Enantioselective OTUD7B fragment discovery through chemoproteomics screening and high-throughput optimisation” (Communications Chemistry, 2025)
